Assay [1] can be described thus: qHTS assay to identify small molecule antagonists of the glucocorticoid receptor (GR) signaling pathway - cell viability counter screen (AID 720693). Note: nearly all actives have a fitted effect of over 55% in size. Note: potency is the fitted concentration of half-maximal effect.
The nature of assay [2]: qHTS assay to identify small molecule antagonists of the androgen receptor (AR) signaling pathway - cell viability counter screen (AID 743033; note: nearly all actives have a fitted effect of over 45% in size; note: potency is the fitted concentration of half-maximal effect).
Assay [3] is described as follows: qHTS assay to identify small molecule antagonists of the androgen receptor (AR) signaling pathway using the MDA cell line - cell viability counter screen (AID 743041; note: nearly all actives have a fitted effect of over 45% in size; note: potency is the fitted concentration of half-maximal effect). The gist of the method: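 qHTS viability read-out; MDA-kb2 AR-luc; R1881-stimulated; 16 h exposure at 37C, 0% CO2; CellTiter-Fluor, 30 min; fluorescence intensity.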
(qHTS replaces the single test concentration by a dilution series.)

Assay [4] in a line: qHTS assay for identifying genotoxic compounds that show differential cytotoxicity against isogenic chicken DT40 cell lines with known DNA damage response pathways - Rev3 mutant cell line (AID 743014). Note: nearly all actives have a fitted effect of over 55% in size. Note: potency is the fitted concentration of half-maximal effect.
The nature of assay [5]: qHTS assay for identifying genotoxic compounds that show differential cytotoxicity against isogenic chicken DT40 cell lines with known DNA damage response pathways - wild type cell line (AID 743012). Note: nearly all actives have a fitted effect of over 60% in size. Note: potency is the fitted concentration of half-maximal effect. The gist of the method:
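Endpoint: CellTiter-Glo luminescence, 30 min RT. Cells: wild type DT40, 300/well. Exposure: compounds in DMSO, 40 h, 37 C/5% CO2, after ~0.5 h pre-incubation.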

Assay [6] addresses Androgen receptor (Homo sapiens) (UniProt P10275). Put plainly: qHTS assay to identify small molecule agonists of the androgen receptor (AR) signaling pathway using the MDA cell line (AID 743040; note: nearly all actives have a fitted effect of over 20% in size; note: potency is the fitted concentration of half-maximal effect). The gist of the method: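 Agonist activity is measured as luciferase luminescence in human MDA-kb2 cells whose MMTV reporter responds to both AR and GR. Compounds in DMSO incubate 16 h at 37C, 0% CO2, and ONE-Glo is read after 30 min.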

Assay [7] in a line: qHTS assay for identifying genotoxic compounds that show differential cytotoxicity against isogenic chicken DT40 cell lines with known DNA damage response pathways - Rad54/Ku70 mutant cell line (AID 743015). Note: nearly all actives have a fitted effect of over 60% in size. Note: potency is the fitted concentration of half-maximal effect.
Assay [8] deals with Androgen receptor (Homo sapiens) (UniProt P10275). The assay can be described thus: qHTS assay to identify small molecule antagonists of the androgen receptor (AR) signaling pathway (AID 743035; active = well fitted inhibition curve with a large enough effect in the signal ratio in the repeat runs, not every such curve was filed as active; the % refers to the signal ratio; note: potency is the fitted concentration of half-maximal effect). The essentials:
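R1881 agonist challenge of a HEK293 UAS-beta-lactamase AR reporter line in the presence of compound (16 h, 37C); signal taken as FRET fluorescence after 2 h with LiveBLAzer B/G substrate at room temperature.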

The target is the same in assay [9]. The assay can be described thus: qHTS assay to identify small molecule antagonists of the androgen receptor (AR) signaling pathway using the MDA cell line (AID 743042; note: nearly all actives have a fitted effect of over 55% in size; note: potency is the fitted concentration of half-maximal effect). The essentials:
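MDA-kb2 cells (human breast carcinoma, stably carrying an MMTV-luciferase reporter responsive to AR and GR) were plated at 3,000 cells/well and preincubated 5 hr at 37C, then given compound plus R1881 agonist for 16 h. ONE-Glo luminescence was read.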

Assay [10] shares this target. The assay can be described thus: qHTS assay to identify small molecule agonists of the androgen receptor (AR) signaling pathway (AID 743036; active = well fitted activation curve with a large enough effect in the signal ratio in the repeat runs, with a control signal flat, not every such curve was filed as active; the % refers to the signal ratio). The gist of the method: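 Reporter line: GeneBLAzer AR-UAS-bla-GripTite (HEK293). Steps: plate cells, 4 h rest, add compounds, 16 h at 37C, add LiveBLAzer B/G substrate, 2 h at RT, read fluorescence.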

Several values for one entry are separate records, joined by “and”; a condition that tells them apart may be missing. Equal entries are not always repeated. Results filed as inconclusive are left out. Activity calls are given as the source filed them. Unless noted, calls come from the whole dose curve; as a rule, active = well fitted curve in the direction sought with a large enough effect in the repeat runs; inconclusive = weak or mixed curves; inactive = no such curve, though single readings can be large; an effect the other way counts as inactive or inconclusive.

Sequence of Androgen receptor (Homo sapiens) (P10275 whole entry, looked up): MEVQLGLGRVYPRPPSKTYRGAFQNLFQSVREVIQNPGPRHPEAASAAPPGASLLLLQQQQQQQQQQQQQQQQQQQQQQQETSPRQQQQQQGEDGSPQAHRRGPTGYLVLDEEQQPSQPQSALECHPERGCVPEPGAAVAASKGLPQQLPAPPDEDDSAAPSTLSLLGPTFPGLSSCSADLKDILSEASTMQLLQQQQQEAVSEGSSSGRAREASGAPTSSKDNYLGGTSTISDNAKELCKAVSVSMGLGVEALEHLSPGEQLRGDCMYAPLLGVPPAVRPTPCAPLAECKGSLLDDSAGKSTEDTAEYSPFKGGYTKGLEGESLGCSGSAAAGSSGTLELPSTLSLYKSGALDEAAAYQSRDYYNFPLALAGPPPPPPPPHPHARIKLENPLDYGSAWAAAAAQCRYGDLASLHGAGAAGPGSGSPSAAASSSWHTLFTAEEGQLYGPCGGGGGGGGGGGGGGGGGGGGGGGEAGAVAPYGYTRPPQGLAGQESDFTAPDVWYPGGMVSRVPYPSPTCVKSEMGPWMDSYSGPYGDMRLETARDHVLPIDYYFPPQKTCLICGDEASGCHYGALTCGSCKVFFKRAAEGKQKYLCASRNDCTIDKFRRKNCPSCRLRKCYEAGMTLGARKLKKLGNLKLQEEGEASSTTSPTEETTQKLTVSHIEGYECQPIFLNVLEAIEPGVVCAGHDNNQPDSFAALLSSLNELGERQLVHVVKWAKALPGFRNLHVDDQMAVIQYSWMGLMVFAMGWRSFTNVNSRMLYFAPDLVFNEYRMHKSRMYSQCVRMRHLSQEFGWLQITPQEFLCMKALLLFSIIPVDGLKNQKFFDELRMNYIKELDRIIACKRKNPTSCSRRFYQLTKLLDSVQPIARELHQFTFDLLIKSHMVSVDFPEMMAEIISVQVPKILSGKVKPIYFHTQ

Take `COC(=O)CC(C)CCC=C(C)C` (centres undefined): the Potency entry in assay [1], in [2] and in assay [3] was “inactive” in each case.

In the case of `CC(=O)Oc1ccc(C2(c3ccc(OC(C)=O)cc3)C(=O)Nc3ccccc32)cc1`, the Potency result in assay [1], in [4] and in [2] was “inactive” throughout.

Take `c1cc2c3c(c1)ccc1cccc(c13)C2`: the Potency result in assay [1], in assay [5] and in assay [3] was “inactive” each time.

With `CN(C)CCOC(c1ccccc1)c1ccccc1` (tested in a mixture with another compound), the Potency entry in [1], in [6] and in assay [3] was “inactive” throughout.

In the case of `O=Cc1ccc(F)cc1`, the Potency result in assay [1], in [2], in assay [8], in [6], in assay [3] and in assay [9] was “inactive” in each case. Moreover, the Potency in assay [4] and in [7] was 19.3 µM (active) throughout.

As for `CCOC(=O)COc1ccc(C)cc1`, the Potency result in assay [1], in assay [7], in assay [2] and in assay [3] was “inactive” each time.

Consider `O=C1NC2CCCCN2C12CCN(CCCN1c3ccccc3CCc3ccc(Cl)cc31)CC2` (centres undefined), for which the figures for the Potency in [5], in assay [4] and in [7] were 9.44 µM (active), 13.3 µM (active) and 13.3 µM (active), respectively.

With `C=CC(C)(CCC=C(C)C)OC(=O)/C=C/c1ccccc1` (centres undefined), the Potency entry in assay [1], in [8], in assay [6], in assay [3] and in [9] was “inactive” each time. Besides, the compound was called inactive in [10].

For the compound `C=C(C)C(=O)OCCC[Si](Cl)(Cl)Cl`, the Potency result in [1], in assay [4], in assay [7], in [2] and in assay [3] was “inactive” throughout.

Take `C=CC(=C)CCC=C(C)C`: the Potency entry in [1], in [2] and in assay [3] was “inactive” throughout.

Regarding `c1ccc(Sc2ccccc2)cc1`, the Potency entry in assay [1], in [8], in assay [6], in assay [3] and in assay [9] was “inactive” in each case. Moreover, the Potency in [4] is 68.6 µM (active). Besides, the result in assay [10] was inactive.

As to `Nc1cc(Cl)c([N+](=O)[O-])cc1O`, the Potency entry in assay [1] and in assay [2] was “inactive” throughout.

As to `CCNc1nc(NC(C)CC)nc(OC)n1` (centres undefined), the Potency entry in assay [1], in assay [2] and in assay [3] was “inactive” throughout.

Turning to `Oc1ccc(-c2ccc(O)cc2)cc1`, the Potency result in assay [1], in assay [2] and in [3] was “inactive” each time. For the same compound, the Potency is 17.3 µM (active) in assay [4] and 24.5 µM (active) in assay [7].

Turning to `C=CC(=O)OCCOCC(CC)(COCCOC(=O)C=C)COCCOC(=O)C=C`, the Potency in [5] was 6.37 µM (active); in assay [4], 4.51 µM (active); in assay [7] it was 5.06 µM (active); in [2], 22.8 µM (active).

In the case of `O=C1OC(OC(=O)c2cccnc2Nc2cccc(C(F)(F)F)c2)c2ccccc21` (centres undefined), the Potency result in assay [1], in assay [4], in assay [7], in [2], in assay [8] and in assay [6] was “inactive” each time. In addition, the Potency entry in [3] and in assay [9] was “inactive” each time.

Turning to `C[C@]12CC[C@H]3C(=CCc4cc(O)ccc43)[C@@H]1CCC2=O`, in [1], the Potency entry is “inactive”. Further, the Potency in assay [4] was 54.5 µM (active); in assay [7], 48.6 µM (active); in [6] it was 5.45 µM (active); in assay [9] it was 27.3 µM (active).

In the case of `CCCCCCCCCCCC(=O)N(CC)CC`, the Potency entry in assay [1], in [2] and in [3] was “inactive” throughout. Further, in assay [4], the Potency was 30.6 µM (active).

With `Cc1oc(-c2ccccc2)nc1CCOc1ccc(C[C@H](Nc2ccccc2C(=O)c2ccccc2)C(=O)O)cc1`, the Potency in assay [1] is 38.9 µM (active); in assay [4], 61.1 µM (active); in assay [7], 54.5 µM (active); in assay [3], 61.1 µM (active). For the same compound, the Potency entry in assay [2] and in [6] was “inactive” each time.

As to `COC(=O)[C@]1(C)CCC[C@@]2(C)[C@H]1CC=C1C=C(C(C)C)CC[C@@H]12`, the Potency entry in assay [1], in assay [2] and in assay [3] was “inactive” each time. Also, in assay [7], the Potency was 61.1 µM (active).

For the compound `CC(COC(=O)c1ccccc1)OC(=O)c1ccccc1` (centres undefined), the Potency result in assay [1], in assay [4] and in assay [2] was “inactive” throughout. For the same compound, the Potency in assay [7] is 61.1 µM (active).

As to `CN1[C@@H]2CC[C@@H]1CC(OC(=O)C(CO)c1ccccc1)C2` (some centres undefined), the Potency entry in assay [1], in [2] and in [3] was “inactive” each time.

Regarding `O=C(O)Cc1ccc(OCCNC[C@H](O)c2ccccc2)cc1`, the Potency entry in assay [1], in assay [2], in assay [6], in assay [3] and in assay [9] was “inactive” in each case.

With `CN1[C@@H]2CC[C@H]1CC(OC(=O)C(CO)c1ccccc1)C2` (some centres undefined), the Potency result in [1], in assay [2] and in assay [3] was “inactive” in each case.

Turning to `Brc1ccccc1-c1ccccc1`, the Potency entry in assay [1], in assay [2] and in [3] was “inactive” throughout. Moreover, the Potency in assay [4] and in [7] was 41 µM (active) throughout.

For `CC1CCCNC1` (centres undefined), the Potency entry in [1] and in [3] was “inactive” throughout.

Regarding `CC(=O)OC(OC(C)=O)c1ccc([N+](=O)[O-])o1`, the Potency was 19.7 µM (active) in assay [5], 5.54 µM (active) in assay [4], 15.6 µM (active) in [7] and 22.3 µM (active) in assay [2].

Consider `CC1=C(/C=C/C(C)=C/C=C/C(C)=C\C=O)C(C)(C)CCC1`, for which the Potency in [5] was 14.5 µM (active); in [4], 14.5 µM (active); in assay [7], 13 µM (active); in assay [2], 29.3 µM (active). Besides, the Potency result in [3] is “inactive”.

Consider `C=C1C(C)(C)[C@@]2(Cl)C(Cl)[C@]1(Cl)C(Cl)(Cl)C2(Cl)Cl` (some centres undefined), for which the Potency in assay [5] is 47.7 µM (active); in assay [4] it was 6.73 µM (active); in [7] it was 23.9 µM (active). Moreover, in assay [10], the call was inactive. In addition, the Potency entry in assay [6], in assay [3] and in [9] was “inactive” in each case.

Consider `CC(C)(c1cc(Br)c(O)c(Br)c1)c1cc(Br)c(O)c(Br)c1`, for which the Potency in assay [5] was 57.9 µM (active); in [4], 60.9 µM (active) and 64.9 µM (active); in assay [7], 51.6 µM (active); in [2], 54.8 µM (active). Further, in assay [3], the Potency entry is “inactive”.

On to `N#CSCSc1nc2ccccc2s1`, for which the Potency is 0.864 µM (active) in assay [5], 0.969 µM (active) in [4], 0.969 µM (active) in assay [7] and 13.8 µM (active) in assay [2]. The Potency result in assay [6] is “inactive”.

Regarding `CC(NCCC(c1ccccc1)c1ccccc1)c1ccccc1` (centres undefined), the Potency in [5] is 2.98 µM (active); in [4], 4.22 µM (active); in assay [7], 5.31 µM (active); in assay [2] it was 21.3 µM (active); in assay [8], 21.3 µM (active); in assay [3] it was 23.7 µM (active). In addition, in assay [9], the Potency is 23.7 µM (active). Also, the Potency entry in [6] was “inactive”.

As for `C[n+]1c2cc(N)ccc2cc2ccc(N)cc21` (tested in a mixture with another compound), the Potency in [5] was 5.96 µM (active); in assay [4], 1.68 µM (active); in [7], 2.66 µM (active). In [6], the Potency entry is “inactive”.
